We go through six molecules from PubChem BioAssay (NCATS).

The nature of assay [1]: AP1 Signaling Pathway (AID 357; active = well fitted curve in either direction with a large enough effect, not every such curve was filed as active; note: % is set by controls: 0 for no effect and ±100 for the full control effect). An outline of the steps:
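AP-1-bla ME-180 cells with beta-lactamase reporter under AP-1 response element, stimulated with EC50 EGF; compounds titrated, 5 hours at 37 degrees Celsius. CCF4 read at 460/530 nm ratio; positive and negative modulators judged by AC50.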

The target in assay [2] is Cytochrome P450 1A2 (Homo sapiens) (UniProt P05177). Put plainly: p450-cyp1a2 (AID 410; calls by dose curve;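 note: -100% = full effect of reference inhibitor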). A digest of the protocol: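 Human CYP1A2 (20nM) demethylated Luciferin-ME at its Km (100uM) in 100mM KPO4. After 10 min compound preincubation, NADPH regeneration ran the reaction 60 min at room temperature. Luciferin was read by luminescence, normalized to 57 uM furafylline.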
Sequence of Cytochrome P450 1A2 (Homo sapiens) (P05177 whole entry, looked up): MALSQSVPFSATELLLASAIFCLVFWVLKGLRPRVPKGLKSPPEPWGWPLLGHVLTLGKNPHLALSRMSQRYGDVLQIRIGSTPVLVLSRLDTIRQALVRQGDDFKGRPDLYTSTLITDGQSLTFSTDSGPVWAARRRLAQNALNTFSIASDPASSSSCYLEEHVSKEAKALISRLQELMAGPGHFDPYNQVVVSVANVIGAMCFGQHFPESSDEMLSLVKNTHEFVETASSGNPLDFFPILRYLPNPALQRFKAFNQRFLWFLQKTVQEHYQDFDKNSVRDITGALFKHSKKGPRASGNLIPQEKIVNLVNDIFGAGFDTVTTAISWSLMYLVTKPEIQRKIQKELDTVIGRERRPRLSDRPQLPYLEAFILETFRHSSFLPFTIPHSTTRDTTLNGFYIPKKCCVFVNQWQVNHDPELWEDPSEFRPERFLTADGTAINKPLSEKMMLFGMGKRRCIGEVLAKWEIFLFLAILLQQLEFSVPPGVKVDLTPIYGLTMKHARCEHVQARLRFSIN
Assay [3] is described as follows: NFAT Signaling Pathway (AID 444; active = well fitted curve in either direction with a large enough effect, not every such curve was filed as active;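 note: carbachol stimulus at about its EC50 of 1 µM final; % is set by controls: 0 for no effect and ±100 for the full control effect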). The conditions noted are these: Jurkat NFAT-bla M1, carbachol, beta-lactamase ratio, 5 h; at 17.2 µM (top of the series) unless noted. An outline of the steps:
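Jurkat cells carrying an NFAT-driven β-lactamase reporter and co-transfected muscarinic M1 receptor were treated with compound plus carbachol (1 uM final, an EC50 level) for 5 h at 37 °C. CCF4 loading followed for 1 h at RT; 460/530 nm ratio gave %activity.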

A short description of assay [4]: Stat Signaling Pathway (AID 446; active = well fitted curve in either direction with a large enough effect, not every such curve was filed as active;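 note: ME-180 cervical cancer cells given 40 pM IL-6 alongside compound; SIE-controlled beta-lactamase reporter measured as 460/530 nm FRET emission ratio; % is set by controls: 0 for no effect and ±100 for the full control effect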). An outline of the steps: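 Reporter line: ME-180 cervical carcinoma, SIE-beta-lactamase. Treatment: compound with 40 pM IL-6, 5 hrs, 37 C, in low-serum OPTI-MEM with 10 mM HEPES pH 7.3. Detection: 460/530 nm fluorescence.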
Assay [5] addresses Glucocorticoid receptor (Homo sapiens) (UniProt P04150). Put plainly: GR-GFP Redistribution (AID 450;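 active = compounds whose dose series gives a full or clear partial fitted curve of increased nuclear translocation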; note: potency is the fitted concentration of half-maximal effect). The conditions noted are these: U2OS GR-GFP nuclear translocation, laser cytometry, 2 h.
Assay [6] has the same target. Description: GR-EFC Redistribution (AID 451; calls by dose curve; note: potency is the fitted concentration of half-maximal effect). The conditions noted are these: CHO-K1 GR-EFC translocation, beta-gal luminescence, 2 h. An outline of the steps: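 CHO-K1 cells stably expressing nuclear-localized β-gal enzyme acceptor and GR fused C-terminally to the enzyme donor fragment; ligand-driven nuclear translocation restores β-gal by complementation. Compounds titrated up to 46 uM final, 2 h at 37 °C; luminescence read.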

In assay [7] the target is Mitogen-activated protein kinase 10 (Mus musculus) (UniProt Q61831). Put plainly: JNK3 AlphaScreen Assay (AID 530; active = well fitted curve in either direction with a large enough effect, not every such curve was filed as active;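 note: kinase came from lysate of stimulated human HepG2 cells; signal reports phosphorylation of biotinylated GST-cJun 1-79 at Ser73 with 10 µM ATP; % is set by controls: 0 for no effect and ±100 for the full control effect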). A digest of the protocol: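 JNK3 came from HepG2 lysates pre-activated with IL-1beta and TNF-alpha and phosphorylated biotinylated GST-cJun (1-79) at 10 uM ATP, pH 7.6, room temperature. Compounds were titrated. AlphaScreen signal used anti-phospho-cJun (Ser73) antibody.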
Background: Bead proximity is the source of the signal in Alpha formats.

Assay [8] deals with 3',5'-cyclic-AMP phosphodiesterase 4B (Homo sapiens) (UniProt Q07343). Description: qHTS Assay for Inhibitors of PDE-IV (AID 607; active = well fitted activation curve with a large enough effect in the main read-out, with a control signal flat, not every such curve was filed as active; note: % of control where 0% means no effect). An outline of the steps:
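Cell-based read-out of cAMP via a modified cyclic nucleotide-gated channel and membrane potential dye (535/590 nm) in HEK293 cells expressing PDE4 endogenously. Compounds tested up to 22.9 uM final; 100 uM RO 20-1724 reference.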
(Quantitative high-throughput screening tests each substance at several concentrations.)

Assay [9] is described as follows: qHTS Assay for Lipid Storage Modulators (AID 1519; calls by dose curve). The conditions noted are these: Drosophila S3 cells, BODIPY lipid droplet/cell ratio, laser cytometry, cells loaded with oleic acid; for activity change, negative = inhibition: at 25.7 µM (top of the series). A digest of the protocol:
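Cells seeded at 5,000 per well were treated with compounds over a concentration series and loaded with oleic acid (400 uM, as added). Lipid droplet fluorescence (488 nm excitation, 500-530 nm channel) was read by laser-scanning cytometry and normalized to 20 uM Triacsin C.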

For assay [10], the target named is Ubiquitin carboxyl-terminal hydrolase 1 (Homo sapiens) (UniProt O94782). Put plainly: Inhibitors of USP1/UAF1: Pilot qHTS (AID 504865).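 Note: rhodamine fluorescence freed from ubiquitin-rhodamine substrate followed over time; top concentration of the series differs between compounds; % is set by controls: 0 for no effect and ±100 for the full control effect; nearly all actives have a fitted effect of over 35% in size.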 A digest of the protocol: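 Kinetic fluorescence assay: 1nM USP1/UAF1, 15 min compound preincubation, then 150nM Ub-Rho; 480/540 nm.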
Sequence of Ubiquitin carboxyl-terminal hydrolase 1 (Homo sapiens) (O94782 whole entry, looked up): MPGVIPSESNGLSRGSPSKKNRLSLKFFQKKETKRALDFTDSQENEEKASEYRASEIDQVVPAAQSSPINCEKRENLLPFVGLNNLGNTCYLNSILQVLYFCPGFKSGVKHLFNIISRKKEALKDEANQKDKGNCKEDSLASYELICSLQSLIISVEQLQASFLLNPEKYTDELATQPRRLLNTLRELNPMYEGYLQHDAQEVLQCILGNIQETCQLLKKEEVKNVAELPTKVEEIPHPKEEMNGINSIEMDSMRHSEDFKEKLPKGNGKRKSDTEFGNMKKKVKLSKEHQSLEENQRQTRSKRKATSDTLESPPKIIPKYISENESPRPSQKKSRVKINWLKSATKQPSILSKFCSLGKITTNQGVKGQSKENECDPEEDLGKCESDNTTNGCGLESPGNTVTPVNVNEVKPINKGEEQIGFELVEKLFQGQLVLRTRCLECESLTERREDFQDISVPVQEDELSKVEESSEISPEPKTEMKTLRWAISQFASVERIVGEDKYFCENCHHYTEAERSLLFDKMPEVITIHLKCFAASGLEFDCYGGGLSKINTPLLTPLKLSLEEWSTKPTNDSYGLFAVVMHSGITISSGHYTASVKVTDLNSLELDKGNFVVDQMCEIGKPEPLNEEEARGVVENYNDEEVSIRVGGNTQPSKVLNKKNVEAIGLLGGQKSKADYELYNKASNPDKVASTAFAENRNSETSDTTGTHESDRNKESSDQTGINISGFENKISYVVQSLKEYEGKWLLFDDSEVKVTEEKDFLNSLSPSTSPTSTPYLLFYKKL
Assay [11] addresses ATP-dependent 6-phosphofructokinase (Trypanosoma brucei brucei) (UniProt O15648). Description: qHTS Assay to Find Inhibitors of T. brucei phosphofructokinase: hit validation (AID 492961). A digest of the protocol:
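Percent activity derived from corrected luminescence, normalized between 0x and 1x enzyme controls, then fitted to concentration-response curves. Conditions: 1.25 nM PFK, 0.1 mM ATP, 0.5 mM F6P, 45 min RT.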

Assay [12] has as its target Luciferin 4-monooxygenase (Photinus pyralis) (UniProt P08659). Description: Biochemical firefly luciferase enzyme assay for NPC (AID 624030).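 Note: purified P. pyralis luciferase at 10 nM with luciferin and ATP substrate; 0% = DMSO and -100% = full luciferase inhibition by PTC124 control; nearly all actives have a fitted effect of over 70% in size.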 An outline of the steps: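 Counter-screen for direct inhibition of the luciferase enzyme by approved-drug library compounds, run at 10 nM enzyme in 50 mM Tris acetate (final). Luminescence was read within 5 min of enzyme-buffer addition and normalized to PTC124 versus DMSO (0%).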

Assay [13] can be described thus: qHTS profiling for inhibitors of Plasmodium falciparum proliferation (AID 504749).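 Note: 0% = DMSO vehicle and full inhibition = artemisinin control; nearly all actives have a fitted effect of over 60% in size.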 The conditions noted are these: P. falciparum in erythrocytes, SYBR Green DNA, 72 h. A digest of the protocol: (§1)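 P. falciparum-infected erythrocytes (0.3% parasitemia, 2.5% hematocrit final) were exposed to compounds for 72 h at 37 C in 5% CO2, then lysed with SYBR Green buffer overnight at room temperature; parasite DNA fluorescence was normalized to artemisinin and DMSO controls.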

The subject of assay [14] is 3D7. Described as above. To be noted: P. falciparum in erythrocytes, SYBR Green DNA, 72 h; series mostly up to 12.8 µM. A digest of the protocol: as §1
Assay [15] relates to C2A. The assay is described as above. The conditions noted are these: P. falciparum in erythrocytes, SYBR Green DNA, 72 h; series mostly up to 12.8 µM. A digest of the protocol: as §1
Assay [16] deals with CP217. The assay is described as above. To be noted: P. falciparum in erythrocytes, SYBR Green DNA, 72 h; series mostly up to 12.8 µM. An outline of the steps: as §1
Assay [17] relates to CP250. Described as above. To be noted: P. falciparum in erythrocytes, SYBR Green DNA, 72 h; series mostly up to 12.8 µM. An outline of the steps:
as §1

The subject of assay [18] is FAB9. The assay is described as above. To be noted: P. falciparum in erythrocytes, SYBR Green DNA, 72 h; series mostly up to 12.8 µM. An outline of the steps: as §1
The test system of assay [19] is JCK. The description is as above. To be noted: P. falciparum in erythrocytes, SYBR Green DNA, 72 h; series mostly up to 12.8 µM. A digest of the protocol:
as §1

Assay [20] concerns PC49. The assay is described as above. The conditions noted are these: P. falciparum in erythrocytes, SYBR Green DNA, 72 h; series mostly up to 12.8 µM. An outline of the steps: as §1
The mark [21] stands for this setting: measured here: cell count channel max response.
Where [22] appears, read: measured here: lipid channel max response.

Results filed as inconclusive are left out. Activity calls are given as the source filed them. Unless noted, calls come from the whole dose curve; as a rule, active = well fitted curve in the direction sought with a large enough effect; inconclusive = small, poorly fitted or top-dose-only effect, or another doubt; inactive = no such curve, though single readings can be large; an effect the other way counts as inactive or inconclusive. Where only a bound is given, the exact number is not on record here.

Sequence of Glucocorticoid receptor (Homo sapiens) (P04150 whole entry, looked up, the tested form may be a part): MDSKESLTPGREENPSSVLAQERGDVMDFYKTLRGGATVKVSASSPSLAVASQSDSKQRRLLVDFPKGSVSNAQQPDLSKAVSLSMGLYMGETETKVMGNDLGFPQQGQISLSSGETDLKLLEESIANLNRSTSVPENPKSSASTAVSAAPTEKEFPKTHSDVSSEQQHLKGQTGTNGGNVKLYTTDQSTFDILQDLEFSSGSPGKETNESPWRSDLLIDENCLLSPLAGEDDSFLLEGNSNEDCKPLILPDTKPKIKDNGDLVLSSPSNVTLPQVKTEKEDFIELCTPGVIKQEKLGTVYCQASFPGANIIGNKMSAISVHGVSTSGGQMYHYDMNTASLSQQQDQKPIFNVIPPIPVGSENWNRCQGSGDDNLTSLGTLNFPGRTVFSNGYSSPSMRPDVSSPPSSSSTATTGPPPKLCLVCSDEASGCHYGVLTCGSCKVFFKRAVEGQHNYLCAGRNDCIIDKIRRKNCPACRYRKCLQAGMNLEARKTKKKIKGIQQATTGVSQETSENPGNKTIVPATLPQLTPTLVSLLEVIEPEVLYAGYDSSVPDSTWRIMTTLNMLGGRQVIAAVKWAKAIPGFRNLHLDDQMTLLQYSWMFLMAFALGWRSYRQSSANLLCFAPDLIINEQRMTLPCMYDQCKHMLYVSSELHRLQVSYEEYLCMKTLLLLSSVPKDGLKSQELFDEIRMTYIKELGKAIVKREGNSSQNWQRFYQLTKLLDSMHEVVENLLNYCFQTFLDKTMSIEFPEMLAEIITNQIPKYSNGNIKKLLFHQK
Sequence of 3',5'-cyclic-AMP phosphodiesterase 4B (Homo sapiens) (Q07343 whole entry, looked up): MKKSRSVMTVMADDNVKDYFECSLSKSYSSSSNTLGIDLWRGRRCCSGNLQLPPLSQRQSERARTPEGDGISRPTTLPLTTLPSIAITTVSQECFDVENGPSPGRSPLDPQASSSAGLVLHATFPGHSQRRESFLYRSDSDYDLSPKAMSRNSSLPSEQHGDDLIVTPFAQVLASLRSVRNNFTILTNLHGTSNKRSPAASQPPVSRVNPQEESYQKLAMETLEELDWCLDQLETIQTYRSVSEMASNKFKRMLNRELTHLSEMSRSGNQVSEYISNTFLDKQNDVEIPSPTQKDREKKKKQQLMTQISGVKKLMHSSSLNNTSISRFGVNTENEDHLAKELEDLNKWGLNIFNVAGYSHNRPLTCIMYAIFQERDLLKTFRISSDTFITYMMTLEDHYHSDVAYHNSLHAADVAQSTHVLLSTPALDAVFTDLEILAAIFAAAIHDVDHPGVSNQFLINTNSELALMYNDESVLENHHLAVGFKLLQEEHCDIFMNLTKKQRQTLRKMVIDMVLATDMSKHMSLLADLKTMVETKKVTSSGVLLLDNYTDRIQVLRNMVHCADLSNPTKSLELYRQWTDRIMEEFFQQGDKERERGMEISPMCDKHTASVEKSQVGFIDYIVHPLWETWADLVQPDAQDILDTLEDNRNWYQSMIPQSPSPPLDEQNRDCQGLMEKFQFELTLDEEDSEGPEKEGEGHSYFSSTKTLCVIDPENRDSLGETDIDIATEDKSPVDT
Sequence of Luciferin 4-monooxygenase (Photinus pyralis) (P08659 whole entry, looked up): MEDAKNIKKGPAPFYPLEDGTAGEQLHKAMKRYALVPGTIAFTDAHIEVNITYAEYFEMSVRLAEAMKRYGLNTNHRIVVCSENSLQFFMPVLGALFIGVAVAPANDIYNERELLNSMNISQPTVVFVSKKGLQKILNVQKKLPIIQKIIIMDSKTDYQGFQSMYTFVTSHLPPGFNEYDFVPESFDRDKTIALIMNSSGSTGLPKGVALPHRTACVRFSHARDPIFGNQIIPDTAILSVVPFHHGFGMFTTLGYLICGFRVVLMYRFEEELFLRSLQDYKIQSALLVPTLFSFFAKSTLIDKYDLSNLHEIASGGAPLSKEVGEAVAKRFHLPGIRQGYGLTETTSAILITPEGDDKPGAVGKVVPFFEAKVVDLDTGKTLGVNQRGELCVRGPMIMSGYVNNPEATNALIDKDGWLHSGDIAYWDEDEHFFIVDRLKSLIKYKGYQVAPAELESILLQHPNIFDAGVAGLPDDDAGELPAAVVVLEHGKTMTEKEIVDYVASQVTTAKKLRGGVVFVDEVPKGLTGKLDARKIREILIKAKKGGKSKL
Sequence of ATP-dependent 6-phosphofructokinase (Trypanosoma brucei brucei) (O15648 whole entry, looked up): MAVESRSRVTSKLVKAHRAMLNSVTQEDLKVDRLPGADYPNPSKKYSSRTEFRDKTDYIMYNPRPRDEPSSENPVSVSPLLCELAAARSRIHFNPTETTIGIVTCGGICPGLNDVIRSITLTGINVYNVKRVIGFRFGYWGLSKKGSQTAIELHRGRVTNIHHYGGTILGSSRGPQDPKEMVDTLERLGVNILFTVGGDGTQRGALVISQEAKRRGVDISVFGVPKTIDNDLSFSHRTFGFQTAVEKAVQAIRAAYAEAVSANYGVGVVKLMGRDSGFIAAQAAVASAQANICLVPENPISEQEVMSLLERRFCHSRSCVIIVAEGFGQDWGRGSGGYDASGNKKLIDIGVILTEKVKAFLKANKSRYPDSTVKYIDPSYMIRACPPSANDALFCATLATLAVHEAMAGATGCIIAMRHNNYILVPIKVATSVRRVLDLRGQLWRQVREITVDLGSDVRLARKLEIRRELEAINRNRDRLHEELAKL

Take `CN[C@@H]1[C@H](O[C@H]2[C@@H](O[C@@H]3[C@@H](O)[C@@H](O)[C@@H](N=C(N)N)[C@@H](O)[C@@H]3N=C(N)N)O[C@@H](C)[C@]2(O)CO)O[C@H](CO)[C@@H](O)[C@@H]1O`: the outcome in [1], in [4] and in assay [8] was inactive. Moreover, the Potency result in [2], in assay [7] and in assay [10] was “inactive” each time. Further, the activity change, negative = inhibition in assay [3] is 1.68% (inactive); in [9], -1.28% (inactive). For the same molecule, the Potency in [5] and in [6] was > 20.6 µM (inactive) in each case. In addition, the max response was -9.77% in [9] (setting [21]) and -12.5% in assay [9] (setting [22]).

Consider `C[C@]12C=CC(=O)C=C1CC[C@@H]1[C@H]3C[C@@H](O)[C@](O)(C(=O)CO)[C@@]3(C)C[C@H](O)[C@]12F`, for which the call in assay [1], in [4] and in assay [8] was inactive. Moreover, the Potency entry in assay [2], in assay [7] and in assay [10] was “inactive” each time. The values for the activity change, negative = inhibition in assay [3] and in [9] were 7.24% (inactive) and -1.03% (inactive), respectively. Besides, the Potency in [5] is 0.108 µM (active); in [6], 0.0827 µM (active). The max response in assay [9] (setting [21]) turned out to be 6.41%; in [9] (setting [22]), 6.57%.

As to `CN1C(=O)C[C@H](c2ccccc2)C1=O`, the outcome in [1], in assay [4], in [8] and in assay [11] was inactive. Moreover, the Potency entry in assay [2], in assay [7], in assay [10], in [12], in assay [14] and in assay [15] was “inactive” in each case. Moreover, the Potency entry in [16], in assay [17], in assay [18], in assay [19] and in assay [20] was “inactive” each time. Besides, the activity change, negative = inhibition in assay [3] is 35.9% (inactive); in assay [9] it was 0.325% (inactive). For the same molecule, the Potency in assay [5] and in [6] was > 20.6 µM (inactive) throughout. In addition, the max response is -28% in [9] (setting [21]) and -25.7% in assay [9] (setting [22]). Further, in assay [13] (at 28.7 µM (top of the series), parasite line B), the activity, negative = inhibition was -2.97% (inactive).

In the case of `Nc1ccccc1S(N)(=O)=O`, the call in assay [1], in assay [4] and in assay [8] was inactive. In addition, the Potency result in assay [2], in assay [7] and in assay [10] was “inactive” each time. The activity change, negative = inhibition in assay [3] was -3.4% (inactive); in assay [9] it was -3% (inactive). Besides, the Potency in [5] and in assay [6] was > 20.6 µM (inactive) throughout. For the same molecule, the max response is -21% in assay [9] (setting [21]) and -21.4% in assay [9] (setting [22]).

Consider `C[C@]1(OC(=O)/C=C\c2ccccc2)C[C@@H](O)[C@@]2(O)C=CO[C@@H](O[C@H]3O[C@@H](CO)[C@@H](O)[C@@H](O)[C@@H]3O)[C@H]21`, for which the molecule was called inactive in assay [1], in [4] and in [8]. Moreover, the Potency result in [2], in assay [7] and in assay [10] was “inactive” in each case. The activity change, negative = inhibition is -11% (inactive) in assay [3] and -2.22% (inactive) in assay [9]. For the same molecule, the Potency in assay [5] and in assay [6] was > 20.6 µM (inactive) throughout. Further, the max response in assay [9] (setting [21]) was -15.8%; in assay [9] (setting [22]), -17.4%.

For the molecule `O=C(NC[C@@H](O)CO)c1c(I)c(C(=O)NC[C@@H](O)CO)c(I)c(N(CCO)C(=O)CO)c1I`, the molecule was classed as inactive in assay [1], in assay [4], in assay [8] and in assay [11]. Besides, the Potency result in assay [2], in assay [7], in [12], in assay [14], in [15] and in [16] was “inactive” throughout. Also, the Potency entry in [17], in assay [18], in assay [19] and in assay [20] was “inactive” in each case. Further, the figures for the activity change, negative = inhibition in [3] and in assay [9] were -8.22% (inactive) and -2.29% (inactive), respectively. Further, the Potency in [5] and in assay [6] was > 20.6 µM (inactive) each time. Further, the max response in assay [9] (setting [21]) is -1.01%; in [9] (setting [22]), -0.682%. Besides, the activity, negative = inhibition in assay [13] (at 12.8 µM (top of the series), parasite line A) was 7.51% (inactive); in [13] (at 12.8 µM (top of the series), parasite line B), 8.28% (inactive).
